Source: PubChem BioAssay (The Scripps Research Institute Molecular Screening Center)
MsrA inhibitor: bovine MsrA inhibition; hit rate 0.75% among 360,000; inhibition, % at 15.5 µM; AID 651718; purified bovine MsrA, absorbance read-out; in the data active = inhibition above about 4.5%
proKLK7 act: activators of human kallikrein-7 zymogen. AID 652039. activation, % at 7 µM. purified proKLK7, EDANS-DABCYL substrate fluorescence; 100% is mature enzyme control, 0% vehicle. hit rate 0.9% among 370,000. P49862;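 active = activation above the mean of all tested compounds plus 3 SD, computed per campaign excluding outliers beyond control limits, cut at about 13% in these data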
Target sequence (P49862 whole entry, looked up): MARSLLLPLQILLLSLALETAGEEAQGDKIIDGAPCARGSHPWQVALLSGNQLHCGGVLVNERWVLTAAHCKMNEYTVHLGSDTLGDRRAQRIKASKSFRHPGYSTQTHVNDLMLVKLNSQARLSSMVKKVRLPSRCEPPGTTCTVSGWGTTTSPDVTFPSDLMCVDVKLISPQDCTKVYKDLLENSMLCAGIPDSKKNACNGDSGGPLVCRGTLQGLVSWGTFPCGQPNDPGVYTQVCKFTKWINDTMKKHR
SMARCA2 activ: activators of SMARCA2 function; AID 652017; MG213 cells, MMTV-luciferase reporter, dexamethasone, overnight; hit rate 1% among 370,000; activation, % at 9.1 µM; in the data active = activation above about 7.8%
MsrA act: activates bovine MsrA enzyme; purified bovine MsrA, absorbance read-out; activation, % at 10.6 µM; hit rate 0.3% among 360,000; in the data active = activation above about 7.5%
MsrA act confirm: bovine methionine sulfoxide reductase A activation confirmed; shares compounds with MsrA act; purified bovine MsrA, absorbance read-out; activation, % at 10.6 µM; hit rate 12% among 1,000; AID 602270; in the data active = activation above about 4%;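 also: enzyme coupled to thioredoxin and thioredoxin reductase with NADPH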
Each line names hits and unclear results; the compound was inactive in the other large screens (follow-up assays come after a bar, where shown). An excerpt weighted towards active compounds, which were near 2.8% of everything screened.

COc1cc(NC(=O)c2cc(-c3cc(F)ccc3OC(C)C)n[nH]2)cc(OC)c1OC	MsrA act 9.4 | MsrA act confirm inactive
Cc1ccc(S(=O)(=O)Nc2cccc3cccnc23)cc1	MsrA act 11 | MsrA act confirm inactive
Cc1cc(C)c2c(-n3cccc3)c(C(=O)NNS(=O)(=O)c3ccc(Br)cc3)sc2n1	MsrA act 8.5 | MsrA act confirm inactive
CCOC(=O)Cn1cc(CN2CCS(=O)(=O)N(Cc3ccc(OC)cc3)C(C(=O)OC)C2)nn1 (configuration not stated)	none (no result: MsrA inhibitor, MsrA act)
COC(=O)C(CC(=O)c1ccc(Br)cc1)n1cccn1 (configuration not stated)	none
O=[N+]([O-])C1C(c2ccccc2)C12c1ccccc1-c1ccccc12 (configuration not stated)	none (no result: MsrA inhibitor, proKLK7 act, SMARCA2 activ)
Cc1noc(NS(=O)(=O)c2ccc(NS(=O)(=O)c3ccc(C(C)(C)C)cc3)cc2)c1C	none
CCOC(=O)C1CCCN(C/C=C/c2ccccc2[N+](=O)[O-])C1 (configuration not stated)	MsrA act 7.9 | MsrA act confirm inactive
Nc1ccc(N=Nc2ccccc2)c2ccccc12	none
Cc1ccc(-c2c(C(=O)O)c(C(=O)O)c3n2CSC3)cc1	none
CCC(c1nnnn1C(C)(C)C)N1CCN(C2CCCC2)CC1 (configuration not stated)	MsrA act 8.1 | MsrA act confirm inactive
Cn1cc(C(=O)Nc2ccc(F)c(Cl)c2)cn1	none
O=C(Nc1ccc2c(c1)OCCO2)C1c2ccccc2OCC(=O)N1CCc1c[nH]c2ccccc12 (configuration not stated)	MsrA act 8.0 | MsrA act confirm inactive
Cc1[nH]c(C)c2c(=O)n(Cc3ccc(Cl)cc3)ncc12	MsrA act 14.2 | MsrA act confirm inactive
O=[N+]([O-])c1ccc(N2CCCCCC2)c([N+](=O)[O-])c1	none
CCN1CCN(C(=O)c2ccc3c(=O)n(C4CCCC4)c(=S)[nH]c3c2)CC1	MsrA act 8.8 | MsrA act confirm inactive
CC(C)CC1NC(=O)N(CC(=O)Nc2ccc3c(c2)OCCO3)C1=O (configuration not stated)	MsrA act 12.6 | MsrA act confirm inactive
CCCn1c(=O)c2ccccc2n2c(SCC(=O)c3ccccc3)nnc12	MsrA act 12.3 | MsrA act confirm inactive
CCN1CCN(C(=O)Nc2ccc(Cc3ccc(NC(=O)N4CCN(CC)CC4)cc3)cc2)CC1	MsrA act 8.2 | MsrA act confirm inactive
CCN(C)C1CN(Cc2cn(Cc3ccc(C(F)(F)F)cc3)nn2)S(=O)(=O)C1 (configuration not stated)	none
Oc1ccc(/C=N/NC(=S)NCCN2CCOCC2)c(O)c1	none
Cc1ccc(C)c(NC(=O)CNC(=O)N2CC(=O)Nc3ccccc32)c1	none
CCOC(=O)[C@]12CCC=C1N(Cc1ccco1)C(=O)[C@H](CC(=O)NCCCCc1ccccc1)C2	none
Cc1ccccc1C(=O)NCCCCc1ccccc1	MsrA act 8.7 | MsrA act confirm inactive
O=C(N/N=C/c1cccs1)C1COc2ccccc2O1 (configuration not stated)	MsrA act 8.6 | MsrA act confirm inactive
O=C1N[C@@H](Cc2ccccc2)COC(=O)[C@H](Cc2ccc(F)cc2)C/C=C\C[C@H]1CC(=O)N(CCO)Cc1ccccc1	MsrA act 18.7 | MsrA act confirm inactive
Cc1cccc(N(CC(=O)NC2CCCC2)C(=O)CCCC(=O)Nc2ccccn2)c1	MsrA act 7.7 | MsrA act confirm inactive
CC(=O)c1sc(Nc2nc3ccc(F)cc3s2)nc1C	MsrA act 7.8 | MsrA act confirm inactive
Cc1cccc(NC(=O)c2c(C)cc(=O)oc2C)n1	MsrA act 13.7 | MsrA act confirm inactive
Cc1cc(C)cc(C(=O)Nc2nc3ccccc3[nH]2)c1	none
CCCCOC(=O)c1cc(-c2ccc(/C=N/n3cnnc3)o2)ccc1Cl	none
CC(C)NC(=O)C1(C)CCN1Cc1ccc(C(F)(F)F)cc1 (configuration not stated)	none
CCN1CCN(c2ccc(S(=O)(=O)N3CCCCC3)cc2NC(=O)c2cccc(C)c2)CC1	MsrA act 9.3 | MsrA act confirm inactive
Cc1cc(C)c2c(n1)nn1c(N3CCN(c4ccccc4C)CC3)cc(C)nc21	MsrA act 7.7 | MsrA act confirm inactive
CCN(CC)C(=O)Cn1nc(Cc2ccncc2)c2ccccc2c1=O	none (no result: MsrA inhibitor, MsrA act)
FC(F)(F)c1cc(Oc2ccccc2)nc(-c2ccccn2)n1	MsrA act 9.7 | MsrA act confirm inactive
O=S(=O)(NC1=NCCCCC1)c1ccc2ccccc2c1	MsrA act 9.0 | MsrA act confirm inactive
Cc1nc2ccccn2c1C(=O)NCCCN1CCOCC1	none
Cc1ccc(S(=O)(=O)NC(c2ccccc2)C(C)C(=O)n2nc(C)cc2C)cc1 (configuration not stated)	MsrA act 8.1 | MsrA act confirm inactive
NC(=O)c1c(N)[nH]c(C(=O)c2ccccc2)c1-c1ccc2ccccc2c1	none (no result: MsrA act)
O=C(OCC(=O)c1c[nH]c2ccccc12)c1ccc([N+](=O)[O-])s1	MsrA act 16.4 | MsrA act confirm 6.6
COc1cc(C(=O)N=c2sccn2C)c([N+](=O)[O-])cc1OC	none
COc1ccc(OC)c(/C=N/N(CCC#N)C2=NS(=O)(=O)c3ccccc32)c1	MsrA act 7.9 | MsrA act confirm 5.3
O=c1sc(N2CCN(c3ccc(F)cc3)CC2)nc2ccsc12	MsrA act 7.8 | MsrA act confirm inactive
CCCc1cc(C(=O)Cc2ccc(F)cc2)c(O)cc1O	MsrA act 22 | MsrA act confirm inactive
COC(=O)[C@]12C[C@H](CC(=O)NCc3cccc(C(F)(F)F)c3)C(=O)N(Cc3ccccc3)C1=C[C@H](C(C)(C)C)O[C@@H]2C	none (no result: MsrA act)
CSc1ncccc1C(=O)OC(C)C(=O)Nc1cccc(S(=O)(=O)N2CCOCC2)c1 (configuration not stated)	none
CC(=O)N(Cc1cc(=O)[nH]c2ccccc12)c1ccccc1	none
CCOc1ccc(NC(=O)Cn2cncc2-c2ccc([N+](=O)[O-])cc2)cc1	none
CCOC(=O)c1ccccc1NC(=O)CSc1nnc(COc2ccccc2C)n1C	MsrA act 9.0 | MsrA act confirm inactive
COc1ccc(-n2c(SCC(=O)Nc3ccc(S(=O)(=O)Nc4cc(C)nc(C)n4)cc3)nnc2-c2ccco2)cc1	none (no result: MsrA inhibitor, MsrA act)
Cc1ccc(OCC(=O)Nc2cc(-c3nn4c(C)nnc4s3)ccc2C)cc1	MsrA act 9.7 | MsrA act confirm inactive
Clc1ccc(COn2c(-c3ccc(Cl)cc3)nc3ccccc32)cc1	none
NC1=C(Cl)C(=O)c2ccccc2C1=O	MsrA act 18 | MsrA act confirm 12
CC12CN(C(=O)c3ccccc3)C3(C#N)CC1CCC23C (configuration not stated)	MsrA act 13.5 | MsrA act confirm inactive
Cc1ccc2cc(C3CC(c4cccs4)=NN3S(C)(=O)=O)c(Cl)nc2c1 (configuration not stated)	none
Cc1c(C(=O)NCc2ccc(C(F)(F)F)cc2)sc(=O)n1Cc1ccc(S(=O)(=O)N(C)C)cc1	none
NCCCCCc1nnc(SCc2ccc(Cl)c(Cl)c2)o1	MsrA act 8.3 | MsrA act confirm inactive
